# The supplement of paper PMC6555819
# Tested on: VDR:RXRa (NR concentration 270 nM, RXRa partner concentration 90 nM)
# Test: PBM binding z-score (relative to random genomic background probes); higher = stronger binding; sequences stand for … in GC…GCGATTGACAGCGTAGAATGAAGG
# Experimental: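 Protein-binding microarray (Agilent 4x180K custom design, double-stranded 60-nt probes: 5' GC cap, 34-nt variable region, 24-nt constant primer region; full probe sequence given). Purified or IVT nuclear receptor:RXRα heterodimers (3:1 NR:RXRα, mostly 270:90 nM) or homodimers were incubated for 1 h in PBS with 2% milk and no ligand, then detected with Alexa488 antibodies. Fluorescence from o1-orientation probes (~5 replicates averaged) was converted to z-scores against 500 random hg19 background probes. Variable regions are seed direct-repeat (DR0–DR5) sites, all their single-nucleotide variants and half-site ablations.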
row,Sequence,PBM binding z-score
1,AGAATGAGGTTATACGTAGATCAGGGAAGAAAGT,1.52
2,CGAACTAGGTCAAGGACCGTGAATCTCCGCACGC,0.799
3,TCATATAGGTAATACAGGTGAAAGTAGGCATCTA,1.41
4,TCATTTAGGTAAACAGGTGAAAGTCCGTAAGTTA,1.26
5,CCTAGTTGGTCAGGAGGTCACAGACCGGATATGA,3.64
6,ACTAGCAGGCCAAGGGTCATTCAAGATTAGTCCG,3.49
7,CCTAGCCGGCCAGGGTCACTCAAGCATTTCGCTT,2.37
8,GCCTACGGGTCAAAGGTTATAGCATGAATAGAAT,5.46
9,CGTACTGGGCCAAAAAGGTCATTGATGCCGATAA,5.04
10,CCGACTGGGGCAGAAAGGTTACAATACCATCCGG,1
11,GATACAGGGTCAAGGCGAGAGTACGCGTATTGAT,4.4
12,CCGACTGGAGCAAAGGTTACCATACTCAGTACGA,1.17
13,ACTAGCAGGCCAAGTTTGGGTCAGTCAAACAAAG,0.056
14,ATATGTAGGTTGAGGGTCATTCAGGTTGGTTCGC,4.78
15,CGAACTAGGTCATTGACAGGACAGTGAATAGTAA,2.2
16,ATCTCTAGGTAACCAAGTTCAGTGGATGCCGAAC,4.04
17,TCGAGTAGGTTACCAATGGGGCATGCAGCTTTCT,-0.0716
18,CCTACTGGGCCAAAAAGGTCATCGATGCCGATAA,4.79
19,CCTGCTAGCTCATGGTCAGCTAATCTACAGTATG,-0.366
20,GCGACTGGGGCATCCGCAGGTTACCATAACTTAA,-0.12

row,Sequence,PBM binding z-score
1,TAGCGTAGGTCATTGGGCCAGTATAGTACGCATC,2.41
2,CGTCCAAGGTCAGCAGGGCAGTGAAAGCGACGTG,2.87
3,CGTCCAAGCTCATAGGAGGTCAGTGAAGACAGAT,1.69
4,CAAACTAGGTCAAGAGGTCAAGGTCCGCTTCCCG,5.53
5,CGTCAAAGTTCAACTAAGCTAACGTAAAGCACGC,4.35
6,ATATGTAGGTTATCGGGTCATTCGGTTTGCGCAT,5.19
7,CGTACAAGGTCAATGCTAGGTCAGTGAAAGCATT,5.24
8,CGTCAAAGTTCCAGGTAACGTAACAGAAAGCAGC,-0.14
9,TGTCTAAGTTCAAAGGTAACGTAAGTATCCACAC,4.6
10,TCTCGCAGGCCAGAGGGTCACTCAAGAGGTACGG,1.79
11,CCTACTGGTCCATCAGGTCATTGATATCAACGTT,2.46
12,CAAACTAGGTCAAAGCTCAAAGTCGAGCCAACCA,1.74
13,CCGACTGGGGCATAAGGTTACTATAAGCCAGCCC,0.306
14,ACTATTAGTTGAAACGAGGGCAACCGATAGGTTG,1.63
15,CCTTCTGGGCCACGAAAGGTCATTGATTCAGTGA,4.28
16,ACCTCTAGGTAAAGATAGTTCAGTGAATGCAAAT,0.302
17,GCTTACGGGTCAAAGGTTATAGCCTGAATAGAAT,5.72
18,TCGAGTAGGTTAGTCGGGGCATTCAACCAACATA,2.31
19,GTACCAAGGGGAATAGGTCGTTGATGAGTAGGCG,0.104
20,CCTTACGGGTCACTCCCGGTTATAGCATCGGAGT,3.03
